The values that follow come from ChEMBL document CHEMBL3988442, “University of Dundee, Small-Polar-MMV Screening Library” (2021).

Holding throughout (set-up): scale not given: direction of the effect not stated beside the values
Test [1] concerns the target Protein translocase subunit SecA (Escherichia coli (strain K12)) (UniProt P10408). Briefly: Assay to Identify E. coli SecA ATPase Inhibitors. It is filed as functional. The following applies: 30 µM.
In test [2] the target is T1, Ubiquitin-activating enzyme e1, putative (Leishmania donovani (strain BPK282A1)) (UniProt E9BSI1).
T1 sequence (whole entry): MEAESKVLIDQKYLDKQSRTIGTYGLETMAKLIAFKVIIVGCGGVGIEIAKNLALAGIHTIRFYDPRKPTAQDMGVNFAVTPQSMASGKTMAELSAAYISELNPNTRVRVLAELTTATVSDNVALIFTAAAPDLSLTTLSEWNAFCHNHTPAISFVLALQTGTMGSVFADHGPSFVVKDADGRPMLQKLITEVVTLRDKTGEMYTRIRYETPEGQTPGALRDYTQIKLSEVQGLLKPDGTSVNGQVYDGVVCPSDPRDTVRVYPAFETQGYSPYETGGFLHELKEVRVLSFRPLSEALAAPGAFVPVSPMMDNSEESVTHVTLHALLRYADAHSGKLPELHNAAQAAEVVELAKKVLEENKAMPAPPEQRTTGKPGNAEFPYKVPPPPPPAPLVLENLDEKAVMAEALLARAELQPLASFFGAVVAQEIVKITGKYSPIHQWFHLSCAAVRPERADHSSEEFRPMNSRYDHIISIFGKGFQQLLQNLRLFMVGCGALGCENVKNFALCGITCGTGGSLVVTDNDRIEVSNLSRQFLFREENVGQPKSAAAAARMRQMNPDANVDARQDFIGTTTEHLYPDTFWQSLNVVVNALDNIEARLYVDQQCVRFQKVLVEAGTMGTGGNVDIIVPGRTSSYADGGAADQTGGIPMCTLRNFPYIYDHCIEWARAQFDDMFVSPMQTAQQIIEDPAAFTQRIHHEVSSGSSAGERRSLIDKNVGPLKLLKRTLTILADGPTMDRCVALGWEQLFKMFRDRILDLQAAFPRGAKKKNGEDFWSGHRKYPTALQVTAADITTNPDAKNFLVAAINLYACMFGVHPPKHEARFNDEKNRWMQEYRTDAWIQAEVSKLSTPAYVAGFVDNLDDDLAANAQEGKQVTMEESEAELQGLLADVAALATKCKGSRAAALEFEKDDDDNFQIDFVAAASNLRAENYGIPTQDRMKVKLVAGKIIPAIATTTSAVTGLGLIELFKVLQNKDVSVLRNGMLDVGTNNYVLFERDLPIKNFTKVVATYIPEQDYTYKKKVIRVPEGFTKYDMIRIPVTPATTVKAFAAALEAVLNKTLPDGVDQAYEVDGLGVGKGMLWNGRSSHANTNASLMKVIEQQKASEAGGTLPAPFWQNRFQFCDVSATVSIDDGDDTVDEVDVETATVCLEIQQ
The test is described as follows: Leishmania donovani Ubiquitin Activating Enzyme (LdE1). It is filed as functional. The following applies: 30 µM.

Test [3] has as its target AMP-activated protein kinase, AMPK (Homo sapiens) (UniProt P54646+O43741+P54619+Q9UGJ0+Q9Y478+Q13131+Q9UGI9). Briefly: AMP-dependent Kinase enzyme assay. An in vitro enzyme assay that detects ADP turnover that is directly proportional to AMPK activity. This uses naive AMPK that is activated during the assay with MK-8722. It counts as functional. Particulars: 30 µM.
Test [4] concerns the target Sialic acid-binding Ig-like lectin 9 (Homo sapiens) (UniProt Q9Y336). The test is described as follows: Hs-Siglec9 ALPHAscreen SOP 20170721. The following applies: 10 µM. In general terms: Alpha assays give light when donor and acceptor beads are brought close together.
Test [5] has as its system Trypanosoma cruzi. The test is described as follows: Trypanosoma cruzi phosphomannomutase and mannose-1-phosphate guanylyltransferase assay. It counts as functional. The following applies: 10 µM.
The target of test [6] is T2, Arginase-2, mitochondrial (Homo sapiens) (UniProt P78540).
T2 sequence (whole entry): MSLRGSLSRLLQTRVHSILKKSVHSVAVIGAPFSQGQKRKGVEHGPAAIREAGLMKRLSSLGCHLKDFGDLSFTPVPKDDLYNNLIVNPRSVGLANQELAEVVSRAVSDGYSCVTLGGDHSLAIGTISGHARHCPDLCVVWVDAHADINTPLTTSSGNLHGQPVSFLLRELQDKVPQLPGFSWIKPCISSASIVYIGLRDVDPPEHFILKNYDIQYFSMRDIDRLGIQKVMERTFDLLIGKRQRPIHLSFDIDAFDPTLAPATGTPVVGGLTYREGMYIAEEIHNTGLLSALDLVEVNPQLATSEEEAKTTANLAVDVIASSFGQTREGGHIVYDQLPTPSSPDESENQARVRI
Briefly: in vitro enzyme assay to detect the production of urea directly proportional to the activity of Arginase II. Note: in the data most compounds retested in dose-response had high values. It is filed as functional. The following applies: 33.3 µM.

Test [7] concerns the target T3, Proteasome subunit beta (Trypanosoma cruzi) (UniProt O96673).
T3 sequence (whole entry): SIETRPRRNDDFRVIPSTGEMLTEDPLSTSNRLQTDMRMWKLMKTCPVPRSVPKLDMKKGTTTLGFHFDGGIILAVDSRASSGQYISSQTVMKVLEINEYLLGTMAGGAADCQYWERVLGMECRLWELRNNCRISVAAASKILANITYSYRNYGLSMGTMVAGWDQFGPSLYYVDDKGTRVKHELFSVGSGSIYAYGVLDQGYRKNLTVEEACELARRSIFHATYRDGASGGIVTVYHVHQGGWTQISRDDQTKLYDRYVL
The test is described as follows: Trypanosoma cruzi proteasome chymotrypsin-like activity (TcProtChymo) assay. Note: in the data most compounds retested in dose-response had high values. Particulars: 9.37 µM. It counts as functional.

The species entered for test [8] is Homo sapiens. Briefly: To identify inhibition of the IFN signalling (Jak-Stat) pathway via expression of an eGFP reporter gene under the control of an IFN-stimulated response element (ISRE) containing MxA promoter. It is filed as functional. Particulars: 30 µM. On the technique in general: A reporter such as luciferase makes a cellular process visible.
The target in test [9] is T4, Tyrosyl-tRNA synthetase, putative (Trypanosoma cruzi (strain CL Brener)) (UniProt Q4DSP6).
T4 sequence (whole entry): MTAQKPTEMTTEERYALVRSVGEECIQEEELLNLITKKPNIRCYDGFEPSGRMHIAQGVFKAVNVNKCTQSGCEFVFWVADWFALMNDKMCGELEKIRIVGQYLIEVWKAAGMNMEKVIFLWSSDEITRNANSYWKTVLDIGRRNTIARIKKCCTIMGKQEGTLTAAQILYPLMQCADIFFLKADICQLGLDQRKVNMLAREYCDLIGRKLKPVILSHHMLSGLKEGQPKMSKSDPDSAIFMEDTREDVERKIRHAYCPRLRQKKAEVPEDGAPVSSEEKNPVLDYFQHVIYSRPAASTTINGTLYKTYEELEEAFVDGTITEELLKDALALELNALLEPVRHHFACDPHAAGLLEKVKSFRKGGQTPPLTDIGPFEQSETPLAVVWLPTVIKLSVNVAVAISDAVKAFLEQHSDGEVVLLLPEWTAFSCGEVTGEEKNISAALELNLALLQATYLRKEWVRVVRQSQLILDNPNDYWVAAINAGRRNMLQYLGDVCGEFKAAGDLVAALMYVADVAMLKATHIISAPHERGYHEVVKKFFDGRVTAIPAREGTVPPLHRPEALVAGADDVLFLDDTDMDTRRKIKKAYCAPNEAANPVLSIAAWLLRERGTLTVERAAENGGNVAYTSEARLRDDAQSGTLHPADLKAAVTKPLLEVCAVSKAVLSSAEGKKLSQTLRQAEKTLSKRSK
Briefly: Trypanosoma cruzi tyrosyl tRNA synthetase (TcYRS) _High Tyrosine SOP. Note: in the data most compounds retested in dose-response had high values. The following applies: 30 µM. It is filed as functional.

Test [10] addresses T4, Tyrosyl-tRNA synthetase, putative (Trypanosoma cruzi (strain CL Brener)). The test is described as follows: Trypanosoma cruzi tyrosyl tRNA synthetase (TcYRS) SOP. The following applies: 30 µM. It counts as functional.
Test [11] deals with Chromo domain-containing protein 1 (Saccharomyces cerevisiae (strain ATCC 204508 / S288c) (Baker's yeast)) (UniProt P32657). The test is described as follows: ScCHD-1 Enzyme Inhibition Assay. Note: in the data most compounds retested in dose-response had high values. It counts as functional. Particulars: 30 µM.

For some of these results: Potency and affinity values are given separately.

Chromo domain-containing protein 1 (Saccharomyces cerevisiae (strain ATCC 204508 / S288c) (Baker's yeast)), sequence (P32657 whole entry, the tested form may be a part): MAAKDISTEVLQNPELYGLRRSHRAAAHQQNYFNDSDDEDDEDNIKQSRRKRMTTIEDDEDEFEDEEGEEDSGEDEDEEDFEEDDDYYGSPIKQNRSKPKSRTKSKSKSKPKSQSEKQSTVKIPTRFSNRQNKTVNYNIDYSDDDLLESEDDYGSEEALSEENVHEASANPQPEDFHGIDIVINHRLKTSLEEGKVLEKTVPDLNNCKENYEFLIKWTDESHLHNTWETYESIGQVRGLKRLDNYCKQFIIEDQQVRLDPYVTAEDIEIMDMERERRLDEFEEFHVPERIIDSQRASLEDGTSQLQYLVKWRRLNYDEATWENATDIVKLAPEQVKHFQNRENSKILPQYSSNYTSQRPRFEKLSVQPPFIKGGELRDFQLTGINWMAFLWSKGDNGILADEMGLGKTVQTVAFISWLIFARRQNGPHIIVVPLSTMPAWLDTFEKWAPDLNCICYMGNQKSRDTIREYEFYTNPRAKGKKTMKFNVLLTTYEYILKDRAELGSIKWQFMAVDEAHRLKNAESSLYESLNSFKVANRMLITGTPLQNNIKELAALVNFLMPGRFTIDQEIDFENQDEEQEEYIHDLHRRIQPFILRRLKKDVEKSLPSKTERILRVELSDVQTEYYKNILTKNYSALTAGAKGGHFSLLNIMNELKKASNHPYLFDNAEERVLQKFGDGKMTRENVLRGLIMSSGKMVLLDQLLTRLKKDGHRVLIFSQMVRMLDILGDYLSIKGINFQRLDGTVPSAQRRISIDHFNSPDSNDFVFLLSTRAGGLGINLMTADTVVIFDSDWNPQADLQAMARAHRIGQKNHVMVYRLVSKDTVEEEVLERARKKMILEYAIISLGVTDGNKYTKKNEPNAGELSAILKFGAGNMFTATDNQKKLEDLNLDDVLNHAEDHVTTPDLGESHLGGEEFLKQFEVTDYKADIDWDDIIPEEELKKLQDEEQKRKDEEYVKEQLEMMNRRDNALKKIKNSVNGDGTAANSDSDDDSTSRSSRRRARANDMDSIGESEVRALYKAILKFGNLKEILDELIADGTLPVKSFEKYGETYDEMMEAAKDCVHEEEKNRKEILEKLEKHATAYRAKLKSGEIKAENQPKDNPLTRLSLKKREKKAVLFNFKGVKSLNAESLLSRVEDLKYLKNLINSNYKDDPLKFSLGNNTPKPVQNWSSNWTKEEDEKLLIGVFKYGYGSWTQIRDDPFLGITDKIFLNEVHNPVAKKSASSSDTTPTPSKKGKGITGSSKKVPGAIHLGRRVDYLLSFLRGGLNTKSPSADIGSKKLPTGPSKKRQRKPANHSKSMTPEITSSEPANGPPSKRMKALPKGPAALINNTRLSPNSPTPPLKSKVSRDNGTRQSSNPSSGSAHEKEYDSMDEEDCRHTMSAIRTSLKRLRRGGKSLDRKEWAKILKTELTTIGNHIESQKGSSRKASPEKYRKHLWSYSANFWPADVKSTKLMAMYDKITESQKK
Sialic acid-binding Ig-like lectin 9 (Homo sapiens), sequence (Q9Y336 whole entry): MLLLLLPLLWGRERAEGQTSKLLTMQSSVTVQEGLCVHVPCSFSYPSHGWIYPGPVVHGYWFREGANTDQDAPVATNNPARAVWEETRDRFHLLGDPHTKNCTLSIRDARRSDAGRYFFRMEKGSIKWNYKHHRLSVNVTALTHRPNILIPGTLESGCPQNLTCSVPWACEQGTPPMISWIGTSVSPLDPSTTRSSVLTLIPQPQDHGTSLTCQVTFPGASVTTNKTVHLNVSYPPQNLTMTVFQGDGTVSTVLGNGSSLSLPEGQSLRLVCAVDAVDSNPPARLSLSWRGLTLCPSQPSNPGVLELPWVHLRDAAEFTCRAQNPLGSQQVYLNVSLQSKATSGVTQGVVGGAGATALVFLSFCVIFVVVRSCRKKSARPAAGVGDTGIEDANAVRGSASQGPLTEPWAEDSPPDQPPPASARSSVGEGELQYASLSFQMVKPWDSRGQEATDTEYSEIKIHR
Protein translocase subunit SecA (Escherichia coli (strain K12)), sequence (P10408 whole entry): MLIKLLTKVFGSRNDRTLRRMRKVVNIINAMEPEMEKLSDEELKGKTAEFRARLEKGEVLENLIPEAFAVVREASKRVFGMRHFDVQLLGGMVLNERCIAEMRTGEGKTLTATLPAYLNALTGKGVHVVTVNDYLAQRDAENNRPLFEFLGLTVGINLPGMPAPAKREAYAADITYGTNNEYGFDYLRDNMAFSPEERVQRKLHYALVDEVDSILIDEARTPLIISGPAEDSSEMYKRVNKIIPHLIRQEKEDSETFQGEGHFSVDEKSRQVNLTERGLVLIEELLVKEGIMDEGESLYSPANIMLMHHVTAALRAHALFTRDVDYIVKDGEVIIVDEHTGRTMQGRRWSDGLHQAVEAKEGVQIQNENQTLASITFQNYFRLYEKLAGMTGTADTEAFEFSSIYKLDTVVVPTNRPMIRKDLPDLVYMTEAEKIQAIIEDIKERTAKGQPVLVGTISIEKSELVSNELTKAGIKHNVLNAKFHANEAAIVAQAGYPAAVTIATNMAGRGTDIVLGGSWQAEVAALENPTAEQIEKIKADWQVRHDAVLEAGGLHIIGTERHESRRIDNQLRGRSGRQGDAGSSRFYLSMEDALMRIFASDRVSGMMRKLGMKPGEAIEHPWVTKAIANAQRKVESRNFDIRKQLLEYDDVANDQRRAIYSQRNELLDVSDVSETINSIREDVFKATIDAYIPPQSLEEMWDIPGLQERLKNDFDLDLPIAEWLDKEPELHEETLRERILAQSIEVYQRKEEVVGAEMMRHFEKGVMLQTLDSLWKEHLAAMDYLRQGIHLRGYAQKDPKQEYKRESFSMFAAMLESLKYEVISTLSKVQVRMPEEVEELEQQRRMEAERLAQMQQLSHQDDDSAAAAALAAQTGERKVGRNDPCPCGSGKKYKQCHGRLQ

As for `COc1ncccc1CNC(=O)NC1CCOc2ccccc21` (stereo unspecified), the Percent Effect in test [1] is -3.57%; in test [2] it was 5.41%; in test [3], -0.164%; in [4], 13.2%; in test [5], 5.48%; in test [6], 0.185%. For the same molecule, the Percent Effect is -4.85% in test [7]; 10.6% in [8]; 0% in test [9]; 13.4% in [10]; -3.69% in [11].
For the molecule `O=C(NCCOCC(F)(F)F)c1ccc(-c2ccco2)[nH]c1=O`, the Percent Effect in test [1] is -1.86%; in test [2] it was 8.11%; in [3] it was 3.08%; in test [4], 3.06%; in test [5] it was -6.13%; in [6], -0.802%. Moreover, the Percent Effect in [7] was 8.29%; in test [8], 19.7%; in test [9], 6.4%; in [10], 11.1%; in test [11], -6.31%.
With `Cc1cc(C)n(C2CN(CC(O)c3ccc(F)cc3)C2)n1` (stereo unspecified), the Percent Effect is -2.64% in [1]; -15.6% in test [2]; -6.46% in [3]; 8.34% in test [4]; 0.936% in [5]; -5.34% in test [6]. Moreover, the Percent Effect was 12.3% in test [7]; 4.19% in test [8]; 6.8% in test [9]; 12.2% in [10]; -6.46% in [11].
On to `O=C1CCCN1CC1CN(C(=O)CC2CCCC2)Cc2nccn2C1` (stereo unspecified), for which the Percent Effect was -4.26% in test [1]; 7.79% in test [2]; 4.17% in [3]; 6.88% in [4]; -1.08% in test [5]; 0.645% in test [6]. In addition, the Percent Effect in [7] is 11.7%; in test [8] it was -6.04%; in [9], 4.23%; in test [10] it was 11.5%; in test [11], -9.36%.
`CC(C)Oc1cccc(CNC(=O)NC(C)(C(=O)O)c2ccco2)c1` (stereo unspecified): the Percent Effect in test [1] was -2.82%; in test [2] it was 13.2%; in test [3], -1.29%; in [4], 13.7%; in test [5] it was 3.08%; in [6], -1.08%. In addition, the Percent Effect in test [7] was -2.79%; in test [8] it was -7.9%; in [9], 9.36%; in [10] it was 18.5%; in test [11], -0.593%.
For `Cn1cc(C2CCCN2C(=O)CCCOCc2ccccc2)cn1` (stereo unspecified), the Percent Effect was -4.26% in test [1]; 10.1% in test [2]; -1.48% in test [3]; -1.07% in test [4]; 4.25% in test [5]; -1.9% in test [6]. The Percent Effect in test [7] is 7.62%; in [8], 2.8%; in [9] it was 0.493%; in [10], 3.8%; in test [11] it was -7.66%.
Turning to `Cc1nc(C)n(CC2CCCN2CC(=O)NCc2ccco2)n1` (stereo unspecified), the Percent Effect in test [1] is -0.786%; in [2] it was 2.74%; in [3], 1.19%; in test [4] it was 4.18%; in [5] it was 0.979%; in [6] it was -1.36%. The Percent Effect was 13.8% in [7]; 6.45% in test [8]; 1.07% in test [9]; -2.5% in test [10]; -3.99% in test [11].
As for `CCOC(=O)C1CCCN(c2ccc(-c3nc(C)no3)cn2)C1` (stereo unspecified), the Percent Effect in test [1] is -4.99%; in test [2] it was 8%; in [3] it was -4.16%; in [4], 19.1%; in [5], 5.36%; in [6] it was 6.25%. Besides, the Percent Effect in [7] was 0%; in test [8] it was 1.88%; in [9], 3.83%; in test [10] it was 11.1%; in test [11] it was -6.07%.
In the case of `COCCN(C)C(=O)c1ccc(OC)cc1O`, the Percent Effect in test [1] is -7.04%; in test [2], 0%; in [3], 0.346%; in test [4], 2.75%; in test [5], -4.17%; in test [6], 2.4%. In addition, the Percent Effect in test [7] amounted to 18.2%; in [8], 8.7%; in test [9] it was 4.17%; in test [10], 8.64%; in test [11], 3.68%.
`Cn1ncc2c1C(COCC1CC1)CN(Cc1ccc(F)cc1)C2` (stereo unspecified): the Percent Effect in test [1] is -0.87%; in test [2], 18.9%; in test [3], 3.73%; in test [4], -11.9%; in [5], -1.07%; in test [6] it was 0.955%. Moreover, the Percent Effect in test [7] is 8.12%; in test [8], 23.2%; in test [9], 2.16%; in test [10], 15.4%; in test [11], -6.67%.
Regarding `O=S(=O)(CCN1CCOC(Cn2cccn2)C1)C(F)(F)F` (stereo unspecified), the Percent Effect in [1] is -0.0845%; in test [2] it was 24.1%; in test [3], 13.4%; in test [4], -1.22%; in test [5], 2.97%; in test [6], -1.5%. Further, the Percent Effect in [7] amounted to 18.4%; in test [8], 30.2%; in test [9], 8.33%; in test [10], 12.7%; in [11] it was 61.7%.
